Assay results from paper PMC7862700, “An all-to-all approach to the identification of sequence-specific readers for epigenetic DNA modifications on cytosine”.

Legend:
Assay in all cases: DAPPL (digital affinity profiling via proximity ligation, sequencing); 10 mM Tris-HCl pH 7.5, 50 mM NaCl, 1 mM DTT, 4% glycerol, room temperature, 30 min; GST-TFs on glutathione beads, 16-mer random dsDNA library, 0.1% formaldehyde crosslink after washing; high values mean tight binding
[1] = biological target: T1, ELK3 (Homo sapiens, UniProt P41970 1-407); conditions: protein: recombinant; tags: N-terminal GST; dsDNA, one strand shown
T1 sequence: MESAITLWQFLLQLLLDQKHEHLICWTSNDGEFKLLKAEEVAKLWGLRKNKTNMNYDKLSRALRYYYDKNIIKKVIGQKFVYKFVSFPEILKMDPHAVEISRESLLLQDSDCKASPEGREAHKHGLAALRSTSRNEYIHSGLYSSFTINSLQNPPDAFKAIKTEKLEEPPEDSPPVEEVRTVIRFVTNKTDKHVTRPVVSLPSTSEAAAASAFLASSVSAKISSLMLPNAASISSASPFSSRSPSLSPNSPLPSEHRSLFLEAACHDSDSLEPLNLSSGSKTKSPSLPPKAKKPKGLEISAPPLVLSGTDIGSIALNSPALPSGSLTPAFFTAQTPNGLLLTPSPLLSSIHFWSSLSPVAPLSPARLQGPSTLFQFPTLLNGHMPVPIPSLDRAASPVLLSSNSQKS
How it was run: (§1)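 Sequencing on an Illumina NextSeq500 followed washing, crosslinking with 0.1% formaldehyde, proximity ligation (BsaI/T4 ligase, 1 h, 37 °C) and PCR amplification of pools that had been incubated for 30 min at room temperature with 200 nmole of a random double-stranded 16-mer DNA library in Tris/NaCl/DTT/glycerol buffer. Each pool held DNA-barcoded human transcription factors, expressed in yeast as GST fusions and captured on glutathione beads, plus a tag-only sample. Binding signal is a hexamer's read frequency for a factor divided by its frequency in the tag-only sample.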

[2] = biological target: HSF1 (Homo sapiens, UniProt Q00613 1-529); conditions: protein: recombinant; tags: N-terminal GST; chain copies: 3; dsDNA, one strand shown
How it was run: as §1

[3] = biological target: T2, ETV2 (Homo sapiens, UniProt O00321 1-342); conditions: protein: recombinant; tags: N-terminal GST; dsDNA, one strand shown
T2 sequence: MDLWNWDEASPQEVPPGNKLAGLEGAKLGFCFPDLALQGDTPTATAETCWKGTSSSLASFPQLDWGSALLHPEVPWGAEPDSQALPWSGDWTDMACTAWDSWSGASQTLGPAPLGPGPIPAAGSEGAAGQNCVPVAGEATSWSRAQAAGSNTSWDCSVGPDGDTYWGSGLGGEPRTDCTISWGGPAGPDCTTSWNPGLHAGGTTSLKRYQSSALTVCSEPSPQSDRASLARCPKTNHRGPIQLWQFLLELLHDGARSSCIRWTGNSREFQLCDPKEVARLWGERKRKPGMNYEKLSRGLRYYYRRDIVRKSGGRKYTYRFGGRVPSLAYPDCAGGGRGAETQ
How it was run: as §1

[4] = biological target: CRX (Homo sapiens, UniProt O43186 1-299); conditions: protein: recombinant; tags: N-terminal GST; dsDNA, one strand shown
How it was run: as §1

[5] = biological target: T3, ETV3L (Homo sapiens, UniProt Q6ZN32 1-361); conditions: protein: recombinant; tags: N-terminal GST; dsDNA, one strand shown
T3 sequence: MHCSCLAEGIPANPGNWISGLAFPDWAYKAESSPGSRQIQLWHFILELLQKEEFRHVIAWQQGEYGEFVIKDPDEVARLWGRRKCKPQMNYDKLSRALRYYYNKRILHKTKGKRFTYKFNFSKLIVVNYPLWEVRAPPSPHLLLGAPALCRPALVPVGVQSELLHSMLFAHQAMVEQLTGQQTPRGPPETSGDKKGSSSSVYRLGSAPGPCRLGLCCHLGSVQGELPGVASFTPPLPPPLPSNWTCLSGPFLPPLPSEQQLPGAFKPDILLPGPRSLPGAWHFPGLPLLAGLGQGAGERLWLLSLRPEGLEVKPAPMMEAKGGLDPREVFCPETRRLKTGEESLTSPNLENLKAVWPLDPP
How it was run: as §1

[6] = biological target: T4, SPDEF (Homo sapiens, UniProt O95238 1-335); conditions: protein: recombinant; tags: N-terminal GST; dsDNA, one strand shown
T4 sequence: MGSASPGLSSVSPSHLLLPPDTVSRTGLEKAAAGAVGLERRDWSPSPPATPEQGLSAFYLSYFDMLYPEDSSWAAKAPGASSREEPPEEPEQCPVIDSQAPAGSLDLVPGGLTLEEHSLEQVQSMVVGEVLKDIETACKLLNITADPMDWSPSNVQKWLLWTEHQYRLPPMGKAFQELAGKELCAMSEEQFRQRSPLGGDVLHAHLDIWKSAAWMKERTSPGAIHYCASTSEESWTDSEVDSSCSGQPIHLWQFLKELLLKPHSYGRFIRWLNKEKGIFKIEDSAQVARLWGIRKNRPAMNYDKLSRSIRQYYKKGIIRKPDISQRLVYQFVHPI
How it was run: as §1

[7] = biological target: T5, ELK1 (Homo sapiens, UniProt P19419 1-428); conditions: protein: recombinant; tags: N-terminal GST; dsDNA, one strand shown
T5 sequence: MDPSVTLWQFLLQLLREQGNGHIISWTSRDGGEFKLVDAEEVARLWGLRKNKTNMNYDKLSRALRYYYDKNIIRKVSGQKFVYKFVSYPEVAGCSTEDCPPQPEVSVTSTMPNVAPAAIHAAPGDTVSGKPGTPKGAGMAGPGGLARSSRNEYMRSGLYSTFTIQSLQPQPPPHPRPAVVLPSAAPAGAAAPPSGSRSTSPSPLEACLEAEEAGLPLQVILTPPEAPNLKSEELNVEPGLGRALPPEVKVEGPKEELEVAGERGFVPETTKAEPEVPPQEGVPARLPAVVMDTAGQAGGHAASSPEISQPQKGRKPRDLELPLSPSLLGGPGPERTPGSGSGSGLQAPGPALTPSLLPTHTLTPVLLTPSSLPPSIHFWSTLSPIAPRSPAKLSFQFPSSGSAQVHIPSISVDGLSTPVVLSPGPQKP
How it was run: as §1

[8] = biological target: T6, GABPA (Homo sapiens, UniProt Q06546 1-454); conditions: protein: recombinant; tags: N-terminal GST; dsDNA, one strand shown
T6 sequence: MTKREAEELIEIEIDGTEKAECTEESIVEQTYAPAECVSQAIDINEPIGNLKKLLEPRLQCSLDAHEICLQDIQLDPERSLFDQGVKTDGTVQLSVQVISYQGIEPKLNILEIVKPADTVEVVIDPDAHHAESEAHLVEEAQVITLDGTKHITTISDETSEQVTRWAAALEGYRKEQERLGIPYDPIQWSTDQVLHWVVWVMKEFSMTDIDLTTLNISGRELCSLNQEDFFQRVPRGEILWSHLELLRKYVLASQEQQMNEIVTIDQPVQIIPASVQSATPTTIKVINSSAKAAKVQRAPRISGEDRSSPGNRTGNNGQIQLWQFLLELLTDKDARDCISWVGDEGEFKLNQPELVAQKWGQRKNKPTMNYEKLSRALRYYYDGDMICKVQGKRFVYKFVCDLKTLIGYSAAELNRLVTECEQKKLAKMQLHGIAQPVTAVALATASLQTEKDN
How it was run: as §1

CRX, sequence (O43186 whole entry): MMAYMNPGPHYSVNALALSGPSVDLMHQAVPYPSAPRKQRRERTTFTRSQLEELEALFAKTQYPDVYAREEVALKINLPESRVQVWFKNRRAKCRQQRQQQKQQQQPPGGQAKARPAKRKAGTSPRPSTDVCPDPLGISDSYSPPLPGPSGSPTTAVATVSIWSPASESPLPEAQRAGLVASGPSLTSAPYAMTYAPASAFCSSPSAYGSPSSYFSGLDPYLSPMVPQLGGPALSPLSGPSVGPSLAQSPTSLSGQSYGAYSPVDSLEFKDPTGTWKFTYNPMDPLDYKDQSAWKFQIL
HSF1, sequence (Q00613 whole entry): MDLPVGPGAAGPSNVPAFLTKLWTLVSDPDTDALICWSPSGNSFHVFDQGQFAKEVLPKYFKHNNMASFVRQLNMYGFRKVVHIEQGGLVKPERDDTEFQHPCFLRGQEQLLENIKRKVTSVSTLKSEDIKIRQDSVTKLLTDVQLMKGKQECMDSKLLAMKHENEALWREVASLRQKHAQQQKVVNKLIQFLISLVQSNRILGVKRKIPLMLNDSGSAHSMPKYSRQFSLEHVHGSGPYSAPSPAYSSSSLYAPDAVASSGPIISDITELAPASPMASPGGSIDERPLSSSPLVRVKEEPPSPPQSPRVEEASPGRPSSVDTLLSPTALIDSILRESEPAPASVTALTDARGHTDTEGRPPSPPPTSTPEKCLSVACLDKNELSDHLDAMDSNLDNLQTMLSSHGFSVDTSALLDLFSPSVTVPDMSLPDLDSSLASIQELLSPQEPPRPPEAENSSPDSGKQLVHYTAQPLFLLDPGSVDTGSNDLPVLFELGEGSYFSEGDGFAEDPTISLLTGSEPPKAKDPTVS

| Sequence | binding signal [1] | binding signal [2] | binding signal [3] | binding signal [4] | binding signal [5] | binding signal [6] | binding signal [7] | binding signal [8] |
| --- | --- | --- | --- | --- | --- | --- | --- | --- |
| ATCAAG | 1.04 fold enrichment (6-mer frequency, TF over GST control) | 1.03 fold enrichment (6-mer frequency, TF over GST control) | 1.17 fold enrichment (6-mer frequency, TF over GST control) | 1.19 fold enrichment (6-mer frequency, TF over GST control) | 1.06 fold enrichment (6-mer frequency, TF over GST control) | 1.01 fold enrichment (6-mer frequency, TF over GST control) |  |  |
| TCGAGT |  | 1.41 fold enrichment (6-mer frequency, TF over GST control) |  |  | 1.06 fold enrichment (6-mer frequency, TF over GST control) |  | 1.01 fold enrichment (6-mer frequency, TF over GST control) | 1 fold enrichment (6-mer frequency, TF over GST control) |
| TCAAGA |  | 1.12 fold enrichment (6-mer frequency, TF over GST control) |  | 1.03 fold enrichment (6-mer frequency, TF over GST control) |  |  |  |  |
| CAGATC |  | 1.09 fold enrichment (6-mer frequency, TF over GST control) | 1.02 fold enrichment (6-mer frequency, TF over GST control) | 1.13 fold enrichment (6-mer frequency, TF over GST control) |  | 1.07 fold enrichment (6-mer frequency, TF over GST control) |  |  |
